Each structure is given as a SMILES string. For some assays here: Measured potencies and affinities stand elsewhere.

Set-up in all cases: scale not given: direction of the effect not stated beside the values
The target of experiment [1] is Protein translocase subunit SecA (Escherichia coli (strain K12)) (UniProt P10408). Put plainly: Assay to Identify E. coli SecA ATPase Inhibitors. It counts as functional. Particulars: 30 µM.
Experiment [2] deals with T1, Ubiquitin-activating enzyme e1, putative (Leishmania donovani (strain BPK282A1)) (UniProt E9BSI1).
T1 sequence (whole entry): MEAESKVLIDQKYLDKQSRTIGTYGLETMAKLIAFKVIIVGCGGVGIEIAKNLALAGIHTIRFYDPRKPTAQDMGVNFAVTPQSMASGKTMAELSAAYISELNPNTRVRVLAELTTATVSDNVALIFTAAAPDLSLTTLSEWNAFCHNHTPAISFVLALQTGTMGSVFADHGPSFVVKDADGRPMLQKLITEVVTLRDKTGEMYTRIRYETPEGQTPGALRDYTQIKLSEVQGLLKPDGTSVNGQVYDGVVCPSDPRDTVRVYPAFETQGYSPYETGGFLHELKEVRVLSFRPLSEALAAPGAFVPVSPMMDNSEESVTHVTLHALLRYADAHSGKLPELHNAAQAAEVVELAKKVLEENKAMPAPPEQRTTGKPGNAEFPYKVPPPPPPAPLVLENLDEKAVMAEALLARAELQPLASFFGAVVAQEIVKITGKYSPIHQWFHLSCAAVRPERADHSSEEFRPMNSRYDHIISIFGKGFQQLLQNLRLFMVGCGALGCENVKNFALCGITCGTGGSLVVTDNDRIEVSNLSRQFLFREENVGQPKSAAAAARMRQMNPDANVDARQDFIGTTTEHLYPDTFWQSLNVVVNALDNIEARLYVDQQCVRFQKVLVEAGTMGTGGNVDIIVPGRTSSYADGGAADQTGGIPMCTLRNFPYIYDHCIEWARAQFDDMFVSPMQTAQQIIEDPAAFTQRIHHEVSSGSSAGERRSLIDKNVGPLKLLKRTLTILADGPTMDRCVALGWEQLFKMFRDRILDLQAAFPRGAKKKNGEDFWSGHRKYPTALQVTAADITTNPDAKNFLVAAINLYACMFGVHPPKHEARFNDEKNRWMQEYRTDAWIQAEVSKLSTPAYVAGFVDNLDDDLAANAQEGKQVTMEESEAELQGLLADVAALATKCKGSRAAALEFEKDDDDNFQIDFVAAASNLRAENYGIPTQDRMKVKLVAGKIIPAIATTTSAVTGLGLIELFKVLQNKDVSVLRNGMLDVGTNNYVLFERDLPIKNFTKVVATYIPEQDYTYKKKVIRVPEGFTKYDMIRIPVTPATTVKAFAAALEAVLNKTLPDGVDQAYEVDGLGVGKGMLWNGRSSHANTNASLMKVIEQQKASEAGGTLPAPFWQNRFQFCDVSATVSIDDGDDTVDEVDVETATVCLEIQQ
Kind of experiment: Leishmania donovani Ubiquitin Activating Enzyme (LdE1). Particulars: 30 µM. In kind it is functional.

Experiment [3] deals with AMP-activated protein kinase, AMPK (Homo sapiens) (UniProt P54646+O43741+P54619+Q9UGJ0+Q9Y478+Q13131+Q9UGI9). Kind of experiment: AMP-dependent Kinase enzyme assay. An in vitro enzyme assay that detects ADP turnover that is directly proportional to AMPK activity. This uses naive AMPK that is activated during the assay with MK-8722. Particulars: 30 µM. In kind it is functional.

For experiment [4], the target named is Sialic acid-binding Ig-like lectin 9 (Homo sapiens) (UniProt Q9Y336). Put plainly: Hs-Siglec9 ALPHAscreen SOP 20170721. To be noted: 10 µM.
Chain of Sialic acid-binding Ig-like lectin 9 (Homo sapiens) (Q9Y336 whole entry): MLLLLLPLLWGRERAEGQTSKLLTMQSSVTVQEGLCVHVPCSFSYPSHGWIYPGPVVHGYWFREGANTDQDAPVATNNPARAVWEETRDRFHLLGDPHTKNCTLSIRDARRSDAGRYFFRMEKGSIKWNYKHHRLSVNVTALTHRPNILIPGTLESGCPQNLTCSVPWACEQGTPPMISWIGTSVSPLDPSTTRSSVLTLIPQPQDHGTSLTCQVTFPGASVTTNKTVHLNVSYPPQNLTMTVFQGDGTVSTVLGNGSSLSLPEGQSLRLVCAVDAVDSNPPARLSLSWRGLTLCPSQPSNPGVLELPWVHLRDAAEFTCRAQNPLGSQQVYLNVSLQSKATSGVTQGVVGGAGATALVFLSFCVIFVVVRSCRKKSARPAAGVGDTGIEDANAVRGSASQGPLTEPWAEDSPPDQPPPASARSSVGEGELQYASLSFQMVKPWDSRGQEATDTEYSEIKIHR
The next experiment relates to Trypanosoma cruzi. Put plainly: Trypanosoma cruzi phosphomannomutase and mannose-1-phosphate guanylyltransferase assay. Particulars: 10 µM. In kind it is functional.
The target of experiment [5] is T2, Arginase-2, mitochondrial (Homo sapiens) (UniProt P78540).
T2 sequence (whole entry): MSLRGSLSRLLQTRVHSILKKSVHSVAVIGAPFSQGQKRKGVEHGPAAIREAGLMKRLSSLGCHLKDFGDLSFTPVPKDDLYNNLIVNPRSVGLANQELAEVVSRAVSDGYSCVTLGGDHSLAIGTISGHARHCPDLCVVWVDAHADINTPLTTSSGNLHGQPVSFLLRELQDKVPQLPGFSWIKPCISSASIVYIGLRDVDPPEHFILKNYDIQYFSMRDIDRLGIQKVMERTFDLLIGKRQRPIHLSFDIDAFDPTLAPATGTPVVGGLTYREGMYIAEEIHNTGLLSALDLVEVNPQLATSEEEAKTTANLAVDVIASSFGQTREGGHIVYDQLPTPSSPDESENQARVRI
Kind of experiment: in vitro enzyme assay to detect the production of urea directly proportional to the activity of Arginase II. Note: in the data most compounds retested in dose-response had high values. It counts as functional. To be noted: 33.3 µM.

Experiment [6] addresses T3, Proteasome subunit beta (Trypanosoma cruzi) (UniProt O96673).
T3 sequence (whole entry): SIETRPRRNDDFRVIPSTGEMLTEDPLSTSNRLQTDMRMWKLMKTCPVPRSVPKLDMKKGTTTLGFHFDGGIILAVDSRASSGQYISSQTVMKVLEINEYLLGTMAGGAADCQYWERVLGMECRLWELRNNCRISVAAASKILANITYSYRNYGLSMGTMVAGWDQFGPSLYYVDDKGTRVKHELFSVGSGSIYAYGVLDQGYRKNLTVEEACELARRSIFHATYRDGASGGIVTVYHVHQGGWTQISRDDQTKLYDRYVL
Kind of experiment: Trypanosoma cruzi proteasome chymotrypsin-like activity (TcProtChymo) assay. Note: in the data most compounds retested in dose-response had high values. It counts as functional. To be noted: 9.37 µM.

The species entered for a further experiment is Homo sapiens. Kind of experiment: To identify inhibition of the IFN signalling (Jak-Stat) pathway via expression of an eGFP reporter gene under the control of an IFN-stimulated response element (ISRE) containing MxA promoter. In kind it is functional. Particulars: 30 µM. In general terms: In a reporter assay the amount or activity of a reporter protein is the signal.

Experiment [7] concerns the target T4, Tyrosyl-tRNA synthetase, putative (Trypanosoma cruzi (strain CL Brener)) (UniProt Q4DSP6).
T4 sequence (whole entry): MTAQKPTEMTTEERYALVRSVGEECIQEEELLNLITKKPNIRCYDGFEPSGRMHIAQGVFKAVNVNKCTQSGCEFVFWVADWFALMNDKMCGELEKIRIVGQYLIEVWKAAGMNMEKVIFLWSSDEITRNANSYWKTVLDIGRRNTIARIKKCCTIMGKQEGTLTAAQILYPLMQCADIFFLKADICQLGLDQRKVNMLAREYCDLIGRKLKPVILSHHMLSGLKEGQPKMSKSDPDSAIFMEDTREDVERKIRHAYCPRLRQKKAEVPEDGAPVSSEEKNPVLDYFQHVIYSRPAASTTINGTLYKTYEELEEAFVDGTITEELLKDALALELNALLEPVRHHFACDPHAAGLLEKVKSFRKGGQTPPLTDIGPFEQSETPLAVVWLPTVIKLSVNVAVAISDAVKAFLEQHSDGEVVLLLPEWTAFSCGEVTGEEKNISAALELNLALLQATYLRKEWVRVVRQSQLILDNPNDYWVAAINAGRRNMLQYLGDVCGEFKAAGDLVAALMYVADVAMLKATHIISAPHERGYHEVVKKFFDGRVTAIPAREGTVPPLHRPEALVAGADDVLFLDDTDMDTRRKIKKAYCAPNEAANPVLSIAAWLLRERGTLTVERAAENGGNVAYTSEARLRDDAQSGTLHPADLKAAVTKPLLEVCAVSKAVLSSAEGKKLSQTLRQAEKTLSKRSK
Kind of experiment: Trypanosoma cruzi tyrosyl tRNA synthetase (TcYRS) _High Tyrosine SOP. Note: in the data most compounds retested in dose-response had high values. It counts as functional. To be noted: 30 µM.

In experiment [8] the target is T4, Tyrosyl-tRNA synthetase, putative (Trypanosoma cruzi (strain CL Brener)). Kind of experiment: Trypanosoma cruzi tyrosyl tRNA synthetase (TcYRS) SOP. In kind it is functional. Particulars: 30 µM.
In experiment [9] the target is Chromo domain-containing protein 1 (Saccharomyces cerevisiae (strain ATCC 204508 / S288c) (Baker's yeast)) (UniProt P32657). Put plainly: ScCHD-1 Enzyme Inhibition Assay. Note: in the data most compounds retested in dose-response had high values. It counts as functional. To be noted: 30 µM.
Chain of Chromo domain-containing protein 1 (Saccharomyces cerevisiae (strain ATCC 204508 / S288c) (Baker's yeast)) (P32657 whole entry, the tested form may be a part): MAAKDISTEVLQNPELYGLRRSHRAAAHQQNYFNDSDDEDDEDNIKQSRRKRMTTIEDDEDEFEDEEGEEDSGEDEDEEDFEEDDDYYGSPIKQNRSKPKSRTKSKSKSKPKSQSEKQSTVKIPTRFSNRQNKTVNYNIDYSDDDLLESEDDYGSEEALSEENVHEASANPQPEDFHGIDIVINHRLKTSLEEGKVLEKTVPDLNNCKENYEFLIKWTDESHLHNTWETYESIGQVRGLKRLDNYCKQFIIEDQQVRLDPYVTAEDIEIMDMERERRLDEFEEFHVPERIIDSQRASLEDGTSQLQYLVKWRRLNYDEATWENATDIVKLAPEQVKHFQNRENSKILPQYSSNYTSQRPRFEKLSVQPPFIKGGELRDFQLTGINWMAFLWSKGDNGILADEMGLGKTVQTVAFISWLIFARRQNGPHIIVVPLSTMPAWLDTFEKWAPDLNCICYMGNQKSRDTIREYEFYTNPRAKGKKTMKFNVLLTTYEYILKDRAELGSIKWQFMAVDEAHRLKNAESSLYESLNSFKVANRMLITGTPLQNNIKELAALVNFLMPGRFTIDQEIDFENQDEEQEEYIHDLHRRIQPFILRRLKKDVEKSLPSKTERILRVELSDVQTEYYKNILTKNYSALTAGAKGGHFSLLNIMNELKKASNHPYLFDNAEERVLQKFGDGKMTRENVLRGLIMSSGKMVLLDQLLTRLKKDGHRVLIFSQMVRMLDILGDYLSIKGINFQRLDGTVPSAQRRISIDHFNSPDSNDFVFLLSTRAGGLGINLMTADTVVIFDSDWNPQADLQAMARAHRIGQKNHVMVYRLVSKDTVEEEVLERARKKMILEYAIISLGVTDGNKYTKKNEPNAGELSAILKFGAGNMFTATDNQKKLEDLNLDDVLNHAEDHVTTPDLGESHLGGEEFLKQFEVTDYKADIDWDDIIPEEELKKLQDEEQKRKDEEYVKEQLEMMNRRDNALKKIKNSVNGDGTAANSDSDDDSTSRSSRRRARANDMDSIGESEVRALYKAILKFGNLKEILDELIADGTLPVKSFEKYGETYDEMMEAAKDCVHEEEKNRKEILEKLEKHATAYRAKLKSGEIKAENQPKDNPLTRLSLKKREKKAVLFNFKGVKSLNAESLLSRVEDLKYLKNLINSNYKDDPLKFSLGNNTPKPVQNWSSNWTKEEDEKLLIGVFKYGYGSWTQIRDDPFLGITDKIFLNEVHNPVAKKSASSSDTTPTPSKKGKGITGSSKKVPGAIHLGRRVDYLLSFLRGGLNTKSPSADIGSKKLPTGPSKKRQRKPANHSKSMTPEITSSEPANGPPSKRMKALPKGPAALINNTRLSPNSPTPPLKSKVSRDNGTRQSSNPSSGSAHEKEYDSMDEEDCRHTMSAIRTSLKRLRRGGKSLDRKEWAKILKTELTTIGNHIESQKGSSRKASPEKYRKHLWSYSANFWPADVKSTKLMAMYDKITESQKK

Chain of Protein translocase subunit SecA (Escherichia coli (strain K12)) (P10408 whole entry): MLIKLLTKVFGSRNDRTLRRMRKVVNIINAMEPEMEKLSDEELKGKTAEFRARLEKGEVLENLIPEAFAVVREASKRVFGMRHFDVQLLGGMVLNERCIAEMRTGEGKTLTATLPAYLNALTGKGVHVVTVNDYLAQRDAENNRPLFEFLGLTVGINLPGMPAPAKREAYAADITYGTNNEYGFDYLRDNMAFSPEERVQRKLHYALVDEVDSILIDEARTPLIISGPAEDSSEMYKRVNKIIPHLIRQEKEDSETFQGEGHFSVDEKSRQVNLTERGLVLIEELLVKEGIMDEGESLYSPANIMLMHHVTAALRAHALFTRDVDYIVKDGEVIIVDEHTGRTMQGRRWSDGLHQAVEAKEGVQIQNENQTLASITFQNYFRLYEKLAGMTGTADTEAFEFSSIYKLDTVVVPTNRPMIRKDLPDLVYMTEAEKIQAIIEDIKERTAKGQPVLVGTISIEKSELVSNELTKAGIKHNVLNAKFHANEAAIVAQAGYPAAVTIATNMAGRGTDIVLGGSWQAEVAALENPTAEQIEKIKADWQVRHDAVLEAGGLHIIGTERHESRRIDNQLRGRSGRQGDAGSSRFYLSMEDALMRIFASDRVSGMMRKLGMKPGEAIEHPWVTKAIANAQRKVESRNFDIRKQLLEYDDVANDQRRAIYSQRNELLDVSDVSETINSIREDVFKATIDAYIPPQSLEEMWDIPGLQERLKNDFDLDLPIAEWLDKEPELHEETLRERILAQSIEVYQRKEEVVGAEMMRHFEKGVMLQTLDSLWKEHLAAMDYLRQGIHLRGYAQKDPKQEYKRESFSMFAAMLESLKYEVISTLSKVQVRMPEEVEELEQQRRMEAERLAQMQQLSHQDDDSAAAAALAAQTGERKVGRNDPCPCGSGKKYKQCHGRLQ

With `Cc1nn(C)c(N(C)C)c1CNCC(O)c1ccccc1` (stereo not given), the Percent Effect is -0.702% in [1]; 2.74% in experiment [2]; -3.51% in [3]; -6.11% in experiment [4]; -4.31% in the experiment with Trypanosoma cruzi; 3.64% in [5]. In addition, the Percent Effect is 16.1% in experiment [6]; -8.18% in the experiment listed under Homo sapiens; 3.23% in experiment [7]; 10% in experiment [8]; -3.32% in [9].

In the case of `CCOCC(O)CN1CCN(C(=O)c2ccnc(N(C)C)c2)CC1` (stereo not given), the Percent Effect was -2.11% in [1]; 2.7% in [2]; -5.93% in [3]; 13.5% in experiment [4]; 5.99% with Trypanosoma cruzi; 1.43% in experiment [5]. Moreover, the Percent Effect in experiment [6] is 0%; in the experiment filed under Homo sapiens it was -4.49%; in experiment [7] it was 1.59%; in experiment [8] it was 7.32%; in [9], -3.55%.

As to `Cn1ccnc1CN1CCC2(CC1)CN(CC1CC1)C(=O)CO2`, the Percent Effect in experiment [1] is -1.66%; in [2] it was 0%; in experiment [3], 7.96%; in experiment [4], -0.145%; with Trypanosoma cruzi, -0.296%; in experiment [5], -1.94%. Also, the Percent Effect stood at 0.522% in experiment [6]; 12.5% in the experiment listed under Homo sapiens; 4.23% in experiment [7]; 8.97% in [8]; 90.8% in experiment [9].

Take `CN(CCc1ccccc1)c1cnn(CC(=O)N2CCSCC2)c(=O)c1`: the Percent Effect in experiment [1] was -1.2%; in experiment [2] it was 0%; in experiment [3] it was 19.7%; in experiment [4], 12.4%; in the experiment with Trypanosoma cruzi, -4.5%; in experiment [5], 2.73%. The Percent Effect is -1.6% in experiment [6]; 4.15% in the experiment listed under Homo sapiens; 1.07% in experiment [7]; 2.5% in [8]; 0.365% in [9].

On to `CCN(CC)CCNC(=O)c1cc(C(C)C)nc(N2CCCC2)n1`, for which the Percent Effect in experiment [1] was -0.4%; in experiment [2] it was 20%; in experiment [3], 1.03%; in [4] it was -8.5%; in the experiment on Trypanosoma cruzi, 2.55%; in experiment [5], -24.1%. Besides, the Percent Effect in experiment [6] came out at 12.8%; in the experiment filed under Homo sapiens, 20.4%; in experiment [7] it was 0%; in [8], 12.8%; in [9], 80.8%.

For the compound `COc1ncccc1C(=O)N1CCN(C(=O)Cc2ccccn2)CC1`, the Percent Effect in [1] was -1.65%; in experiment [2] it was 21.5%; in experiment [3], -6.89%; in [4], -0.0483%; with Trypanosoma cruzi it was 2.36%; in [5], -2.37%. The Percent Effect is 18% in experiment [6]; 17.4% in the experiment listed under Homo sapiens; 7.29% in experiment [7]; 20.2% in [8]; -20.3% in experiment [9].

For `COc1cccc(COCC(=O)N2CCCC(c3cc(C)[nH]n3)C2)c1` (stereo not given), the Percent Effect is -3.58% in [1]; 13.5% in [2]; -9.62% in experiment [3]; 3.3% in [4]; -2.92% in the experiment on Trypanosoma cruzi; -0.401% in experiment [5]. Besides, the Percent Effect was 2.7% in [6]; 10.1% in the experiment listed under Homo sapiens; 11.3% in [7]; 16.1% in [8]; -4.89% in experiment [9].

Consider `Cc1cnn(CC2CCCCN2CCC(=O)Nc2cc(C)on2)c1` (stereo not given), for which the Percent Effect in experiment [1] is -4.7%; in experiment [2] it was 3.8%; in [3] it was -0.138%; in experiment [4] it was 0.417%; in the experiment with Trypanosoma cruzi, 0.308%; in experiment [5], -1.07%. Further, the Percent Effect is 11.7% in experiment [6]; -10.4% in the experiment filed under Homo sapiens; 1.04% in experiment [7]; 12.7% in experiment [8]; -13.7% in [9].

`Cc1nc(CSCCC(=O)NCc2cccnc2N(C)C)cs1`: the Percent Effect in experiment [1] is -0.871%; in experiment [2] it was 20.2%; in experiment [3] it was -1.17%; in [4] it was -7.06%; in the experiment on Trypanosoma cruzi, 5.38%; in experiment [5] it was 4.56%. In addition, the Percent Effect in [6] is 7.45%; in the experiment filed under Homo sapiens, 5.3%; in experiment [7] it was 6.4%; in experiment [8] it was 24.1%; in [9], -7.54%.

As to `Cc1nc(CN2C(=O)C[C@H]3[C@H]2CCN3C2CCOCC2)cs1`, the Percent Effect in experiment [1] is -2.26%; in [2] it was 11%; in experiment [3] it was -0.758%; in [4] it was 4.06%; in the experiment with Trypanosoma cruzi, 0.595%; in experiment [5], -2%. Besides, the Percent Effect was 8.3% in experiment [6]; -4.37% in the experiment listed under Homo sapiens; 3.12% in experiment [7]; 11.1% in experiment [8]; -3.21% in experiment [9].

The record behind these values is ChEMBL document CHEMBL3988442, “University of Dundee, Small-Polar-MMV Screening Library” (2021).
